# The list is not random: actives were taken first. Their share in the collection is about 5.7%.
# DAX1 inh-1: DAX1 (NR0B1) inhibition, primary screen | AID 652010 | HEK293T StAR-luciferase reporter, SF-1/DAX-1 repression relief | inhibition, % at 6.8 µM | 370,000 tested, 1.1% active;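 active = inhibition above the mean over all tested compounds plus 3 SD, cut at about 3.6% in these data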;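 also: 0% = DAX-1 cells with DMSO and 100% = cells lacking DAX-1 with DMSO; higher inhibition means more luminescence from relief of DAX-1 repression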
# ssDAF12 agonist: activators of S. stercoralis DAF-12 nuclear receptor; HEK293 ssDAF-12/GRIP1 lit1-tk-luc reporter, luminescence; % of 3 µM dafachronic acid response; activation, % at 6.8 µM; 370,000 tested, 1% active;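 active = activation above the mean over all tested compounds plus 3 SD, cut at about 0.9% in these data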;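 also: 0% = DMSO-only wells and 100% = 3 µM delta7-dafachronic acid wells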
# hcDAF12 agonist: H. contortus DAF-12 activation, primary screen | HEK293 hcDAF-12 lit1-tk-luc reporter, luminescence; 0% DMSO, 100% Δ7-dafachronic acid | activation, % at 6.8 µM | 370,000 tested, 1.4% active | AID 652067;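 active = activation above the mean of all tested compounds plus 3 SD, cut at about 5.5% in these data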;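 also: 100% = response to 3 µM Δ7-dafachronic acid high control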
# hgDAF12 agonist: activates the H. glycines DAF-12 receptor ligand-binding domain. HEK293 GAL4-hgDAF12 UAS-luciferase reporter, agonist luminescence; normalized to butyrate control. activation, % at 6.8 µM. 370,000 tested, 1.8% active. AID 687014;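 active = activation above a cutoff set at the mean of all screened compounds plus 3 SD, cut at about 10% in these data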;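 also: 0% = DMSO wells and 100% = sodium butyrate wells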
# DAX1 inh-2: inhibits human nuclear receptor DAX1; 340,000 tested, 0.99% active; inhibition, % at 6.75 µM; AID 504766; HEK293 Gal4-DAX1 luciferase reporter, luminescence;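 active = inhibition above the mean over all tested compounds plus 3 SD, cut at about 4.2% in these data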;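 also: 0% = DAX1-transfected cells with DMSO and 100% = empty-vector control cells with DMSO; inhibition shows as a rise in luminescence from relieved DAX1 repression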
# Target sequence (P51843 207-470 limits assumed): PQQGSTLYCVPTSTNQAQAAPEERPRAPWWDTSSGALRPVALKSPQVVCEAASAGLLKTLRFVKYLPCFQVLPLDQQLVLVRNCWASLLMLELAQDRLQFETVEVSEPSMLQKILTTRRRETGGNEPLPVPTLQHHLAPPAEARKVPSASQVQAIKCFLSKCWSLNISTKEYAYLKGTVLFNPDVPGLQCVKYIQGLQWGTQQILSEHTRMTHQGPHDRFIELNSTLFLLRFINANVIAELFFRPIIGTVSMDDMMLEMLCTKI
# AHR act: activators of human aryl hydrocarbon receptor; AHR-responsive luciferase reporter cells, luminescence; activation, % at 5 µM; 320,000 tested, 2.5% active; in the data active = activation above about 47%;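 also: 0% = vehicle wells and 100% = reference agonist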
# * marks the source's active call; other numbers are inactive results; nt = no result shown.
SMILES,DAX1 inh-1,ssDAF12 agonist,hcDAF12 agonist,hgDAF12 agonist,DAX1 inh-2,AHR act
O=c1oc2cc(OCc3ccc(F)cc3F)ccc2cc1-c1ccc2ccccc2n1,nt,nt,nt,nt,nt,97*
COc1cc(C=Nn2c(-c3cc(-c4ccccc4)n[nH]3)n[nH]c2=S)ccc1OC(C)=O,-1,-2,-2,4,nt,nt
O=c1[nH]cnc2c1ncn2C1OC(CO)CC1F (configuration not stated),1,0,-1,0,nt,nt
CC(=O)Nc1ccc(S(=O)(=O)NCC(=O)OCC(=O)NCCc2ccccc2)cc1,1,0,1,-1,1,nt
CCC(C)(C)C1CCC(=NNC(=S)Nc2ccccc2)CC1 (configuration not stated),1,-2,2,9,0,6
O=C(c1ccc([N+](=O)[O-])s1)N1CCc2ccccc21,0,-1,0,0,-1,-6
CN(C)c1ccc(NC(=O)c2ccc(Cn3cc([N+](=O)[O-])cn3)cc2)cc1,3,0,-1,2,1,71*
Cc1ccc2c(c1)N(CC(=O)NCCc1c[nH]c3ccccc13)C(=O)CO2,-1,0.9*,2,1,1,13
COc1cc(OC)cc(-c2c(-c3cccs3)c3cc(-c4ccn[nH]4)ccc3n2C)c1,0,-1,0,0,2,64*
O=C(NNC(=O)c1ccccc1O)c1ccc(Br)cc1,0,-1,-1,5,7.4*,-4
COc1ccc(NC(=O)C2CCCN2S(=O)(=O)c2ccc3c(c2)C(C)(C)C(=O)N3C)cc1 (configuration not stated),0,-2,-2,-2,nt,nt
O=C(O)/C=C/c1cnc2ccccc2n1,0,-1,2,2,0,5
Cc1ccc(-c2nc3c(C)cc(Br)cn3c2Cc2ccsc2)cc1,-1,0,3,11*,nt,nt
CC(C)c1nc(SCC(=O)Nc2ccc3c(c2)OCCO3)n[nH]1,1,-1,-1,-2,1,1
COc1ccc(NC(=O)C/C(C)=N/NC(=O)c2cccs2)c([N+](=O)[O-])c1,2,0,5,11*,3,21
CC(=O)c1ccc(NC(=O)C2Cc3ccccc3CN2C(=O)c2ccccc2)cc1 (configuration not stated),0,0,6.0*,3,-1,8
O=C(NCc1ccncc1)c1cncc(Br)c1,-1,-2,1,-2,4.4*,12
Cc1cc(NC(=O)Cc2ccccc2)ccc1NC(=O)c1cccs1,0,-2,0,2,2,-5
COc1cccc(/C=C/C(=O)OCC(=O)Nc2ccc3c(c2)OCO3)c1,0,-1,0,1,6.4*,nt
COc1ccccc1NC(=O)c1cc2ccccc2o/c1=N\O,0,1,1,8,1,67*
C/C(=N\Nc1ccc([N+](=O)[O-])cc1)c1ccc(N)cc1,1,0,2,5,2,22
c1ccc(NN=C2c3ccccc3-c3ccccc32)cc1,0,1,5.7*,2,0,nt
C#Cc1cccc(NC(=O)c2ccc3c(c2)C(=O)N(Cc2cccnc2)C3=O)c1,3,0,-1,2,0,57*
Cc1cccc(C(=O)Nc2sc3c(c2C(=O)O)CCC3)c1,-1,-1,0,-5,-1,17
CN1CCc2c(C#N)c(N3CCOCC3)nc(NCC3CCCO3)c2C1 (configuration not stated),0,-1,0,-2,nt,-3
O=C(Nc1cccc(F)c1)Nc1nnc([C@@H]2C[C@H](O)[C@@H](CO)O2)s1,3,-1,4,5,nt,nt
Cc1ccc(Nc2nnc(SCC(=O)c3ccc(Br)s3)s2)c(C)c1,1,-1,-1,7,1,60*
O=C(Nc1ccc2[nH]ccc2c1)c1cc(-c2ccc(Cl)cc2)nc2ccccc12,0,1,6.2*,6,nt,nt
